In PubChem BioAssay (NCI):
This is part of a sample that, as a whole, favours compounds with a hit. Of some 83,000 tested, about 20% had one in any assay.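 Negative percent growth values reflect cell death: -40 means 40% of the cells present at the start died, and -100 means all died.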 Calls of active or inactive are those of the source. How the source made its calls: active means growth percent below 10; inactive means the rest.

Experiments:
Assay in all cases: NCI-60 one-dose screen, 48 h (100 = growth as untreated, 0 = no growth, -100 = all killed)
Conditions in all cases: 10 µM unless noted
HCT-15 colon = test system: HCT-15 colon
SNB-75 CNS = test system: SNB-75 CNS
SNB-19 CNS = test system: SNB-19 CNS
U251 CNS = test system: U251 CNS
PC-3 prostate = test system: PC-3 prostate
SK-MEL-5 melanoma = test system: SK-MEL-5 melanoma
UACC-62 melanoma = test system: UACC-62 melanoma
LOX IMVI melanoma = test system: LOX IMVI melanoma
SK-MEL-28 melanoma = test system: SK-MEL-28 melanoma
SK-MEL-2 melanoma = test system: SK-MEL-2 melanoma
EKVX NSCLC = test system: EKVX NSCLC
SN12C renal = test system: SN12C renal
UO-31 renal = test system: UO-31 renal
TK-10 renal = test system: TK-10 renal
ACHN renal = test system: ACHN renal
CAKI-1 renal = test system: CAKI-1 renal
A498 renal = test system: A498 renal
CCRF-CEM leukemia = test system: CCRF-CEM leukemia
MOLT-4 leukemia = test system: MOLT-4 leukemia

Measured: growth

Nc1cccc(S(=O)(=O)c2cccc(N)c2)c1
inactive: HCT-15 colon 114% | SNB-75 CNS 88.3% | SNB-19 CNS 133% | U251 CNS 113% | PC-3 prostate 92% | SK-MEL-5 melanoma 113% | UACC-62 melanoma 102% | LOX IMVI melanoma 104% | SK-MEL-28 melanoma 126% | SK-MEL-2 melanoma 116% | EKVX NSCLC 105% | SN12C renal 112% | UO-31 renal 95.8% | TK-10 renal 123% | ACHN renal 102% | CAKI-1 renal 98.4% | A498 renal 108% | CCRF-CEM leukemia 102% | MOLT-4 leukemia 10.4%

CCCCCCCCCCCCCCCC1=NCC[N+]1(CCO)CCO
active: LOX IMVI melanoma 5.42%
inactive: HCT-15 colon 31.9% | SNB-75 CNS 46.9% | SNB-19 CNS 97.6% | U251 CNS 39.4% | PC-3 prostate 32.1% | SK-MEL-5 melanoma 89.6% | UACC-62 melanoma 76.2% | SK-MEL-28 melanoma 115% | SK-MEL-2 melanoma 85.2% | EKVX NSCLC 72.3% | SN12C renal 67% | TK-10 renal 66.6% | ACHN renal 67.1% | CAKI-1 renal 79.5% | A498 renal 86.8% | MOLT-4 leukemia 43%

c1ccc(C(CC2=NCCCN2)c2ccccc2)cc1
inactive: HCT-15 colon 114% | SNB-75 CNS 86.2% | SNB-19 CNS 107% | U251 CNS 90.8% | PC-3 prostate 83.9% | SK-MEL-5 melanoma 105% | UACC-62 melanoma 89.6% | LOX IMVI melanoma 97.8% | SK-MEL-28 melanoma 107% | SK-MEL-2 melanoma 108% | SN12C renal 90.9% | UO-31 renal 76.8% | TK-10 renal 110% | ACHN renal 104% | CAKI-1 renal 97.6% | A498 renal 111% | MOLT-4 leukemia 92.7%
active: CCRF-CEM leukemia 9.65%

COc1cc2c(cc1OC)C(=O)OC2
inactive: HCT-15 colon 119% | SNB-75 CNS 78.7% | SNB-19 CNS 113% | U251 CNS 106% | PC-3 prostate 125% | SK-MEL-5 melanoma 99.4% | UACC-62 melanoma 97.6% | LOX IMVI melanoma 109% | SK-MEL-28 melanoma 147% | EKVX NSCLC 108% | SN12C renal 99.8% | UO-31 renal 101% | TK-10 renal 123% | ACHN renal 103% | CAKI-1 renal 55.6% | CCRF-CEM leukemia 124% | MOLT-4 leukemia 104%

O=c1cc(-c2ccc3c(c2)OCCO3)oc2cc(Cl)ccc12
active: SNB-75 CNS -38.5% | U251 CNS 4.26% | TK-10 renal -78.2% | ACHN renal -70.1% | CAKI-1 renal 4.01%
inactive: HCT-15 colon 74.5% | SNB-19 CNS 30.3% | PC-3 prostate 43.3% | SK-MEL-5 melanoma 76.3% | UACC-62 melanoma 65.1% | LOX IMVI melanoma 32.1% | SK-MEL-28 melanoma 21.4% | EKVX NSCLC 28.1% | SN12C renal 26% | CCRF-CEM leukemia 97% | MOLT-4 leukemia 101%

COS(=O)(=O)CCN(CCOS(C)(=O)=O)S(C)(=O)=O
inactive: HCT-15 colon 95.4% | SNB-75 CNS 90.4% | SNB-19 CNS 107% | U251 CNS 96.8% | PC-3 prostate 94.8% | SK-MEL-5 melanoma 104% | LOX IMVI melanoma 96.5% | SK-MEL-28 melanoma 99.1% | SK-MEL-2 melanoma 78.9% | SN12C renal 98.1% | UO-31 renal 86.7% | TK-10 renal 96.7% | CAKI-1 renal 96.8% | A498 renal 115% | MOLT-4 leukemia 90.5%

O=C1C2=C(C(=O)c3c(O)ccc(O)c31)N(c1ccc(N3CCOCC3)nc1)Cc1ccccc1O2
inactive: SNB-19 CNS 12.2%
active: HCT-15 colon -77.4% | SNB-75 CNS -19.8% | U251 CNS 0.735% | PC-3 prostate 1.08% | SK-MEL-5 melanoma -75% | UACC-62 melanoma -66.7% | LOX IMVI melanoma -66.8% | SK-MEL-28 melanoma -77% | SK-MEL-2 melanoma -42.1% | EKVX NSCLC -9.79% | SN12C renal -85.2% | UO-31 renal -100% | TK-10 renal -98.7% | ACHN renal -100% | A498 renal -50.1% | CCRF-CEM leukemia -10.1% | MOLT-4 leukemia -24.4%

Cc1ccc(NC(=O)c2nc(S(C)(=O)=O)oc2-c2ccc(F)cc2)cc1Nc1ccc2ncn(C)c(=O)c2c1
active: HCT-15 colon 3.34% | LOX IMVI melanoma -71.5% | MOLT-4 leukemia -5.15%
inactive: SNB-75 CNS 105% | U251 CNS 69.7% | PC-3 prostate 88.6% | SK-MEL-5 melanoma 78.9% | UACC-62 melanoma 85.8% | SK-MEL-28 melanoma 82.1% | EKVX NSCLC 72.7% | SN12C renal 67.7% | UO-31 renal 72.5% | TK-10 renal 90.8% | ACHN renal 48.4% | A498 renal 130% | CCRF-CEM leukemia 16.3%

O=C(/C=C/c1cccc([N+](=O)[O-])c1)c1ccc(Nc2nc(N3CCCCC3)nc(N3CCCCC3)n2)cc1
inactive: HCT-15 colon 87.6% | SNB-75 CNS 101% | SNB-19 CNS 100% | U251 CNS 95.2% | PC-3 prostate 89.3% | SK-MEL-5 melanoma 97.6% | UACC-62 melanoma 91% | LOX IMVI melanoma 92.9% | SK-MEL-2 melanoma 105% | EKVX NSCLC 92.3% | SN12C renal 96.3% | UO-31 renal 75.1% | TK-10 renal 108% | ACHN renal 102% | CAKI-1 renal 89.6% | A498 renal 80.9% | CCRF-CEM leukemia 104% | MOLT-4 leukemia 93.4%

C#CC[C@@H]1C[C@]2(C)[C@H]3CC[C@@H]4[C@H]5C(C(=C)C)CC[C@]5(C(=O)NCCN(CCN)CCN)CC[C@@]4(C)[C@]3(C)CC[C@H]2C(C)(C)[C@H]1OC(C)=O (some centres not stated)
inactive: SNB-75 CNS 103% | SNB-19 CNS 69.8% | PC-3 prostate 79.9% | SK-MEL-5 melanoma 96.5% | UACC-62 melanoma 103% | LOX IMVI melanoma 65.5% | SK-MEL-28 melanoma 105% | SK-MEL-2 melanoma 112% | EKVX NSCLC 31% | SN12C renal 87.8% | UO-31 renal 74.7% | TK-10 renal 95% | ACHN renal 91.3% | CAKI-1 renal 56.3% | A498 renal 128% | CCRF-CEM leukemia 22.5% | MOLT-4 leukemia 31.1%
active: HCT-15 colon -52.9% | U251 CNS -28.4%

C=CC[C@]1(O)CC[C@H]2[C@@H]3CCc4cc(O)ccc4[C@H]3CC[C@@]21C
inactive: HCT-15 colon 81.4% | SNB-75 CNS 75.7% | SNB-19 CNS 94.4% | U251 CNS 93.4% | PC-3 prostate 85.6% | SK-MEL-5 melanoma 99.6% | UACC-62 melanoma 89.4% | LOX IMVI melanoma 92.6% | SK-MEL-28 melanoma 101% | SK-MEL-2 melanoma 90.6% | SN12C renal 96.1% | UO-31 renal 85.7% | TK-10 renal 107% | ACHN renal 94.5% | CAKI-1 renal 103% | A498 renal 97.2% | MOLT-4 leukemia 62%

NS(=O)(=O)c1ccc(N2N=C(c3cccs3)CC2c2ccccc2O)cc1 (configuration not stated)
active: HCT-15 colon 4.16% | U251 CNS 0.571% | PC-3 prostate 8.13% | SK-MEL-5 melanoma -29.1% | A498 renal -13.2% | CCRF-CEM leukemia 4.36% | MOLT-4 leukemia 8.13%
inactive: SNB-75 CNS 30.5% | SNB-19 CNS 63.3% | UACC-62 melanoma 24.2% | LOX IMVI melanoma 13.5% | SK-MEL-28 melanoma 27.3% | SN12C renal 16.5% | UO-31 renal 34.9% | TK-10 renal 23.5% | ACHN renal 15.9% | CAKI-1 renal 24.2%
